Measured values: PubChem BioAssay (NCATS)
Records with an inconclusive call do not appear. Calls of active or inactive are those of the source. Calls come from the whole dose curve; as a rule, active = well fitted curve in the direction sought with a large enough effect; inconclusive = small, poorly fitted or top-dose-only effect, or another doubt; inactive = no such curve, though single readings can be large; an effect the other way counts as inactive or inconclusive.

Test system: not listed separately
Assay: Cell Viability - LYMP2-024 (AID 988); note: nearly all actives have a fitted effect of over 60% in size; note: potency is the fitted concentration of half-maximal effect;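 for activity change, negative = cytotoxicity: plate controls were DMSO only for no effect and 92 µM tetraoctylammonium bromide for full effect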
Conditions: LYMP2-024 lymphoblastoid cell viability; series mostly up to 92.2 µM; activity change, negative = cytotoxicity: at the top concentration
Outline: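 Steps: seed 2500 cells/well, 5 hr 37 C; add compound, 24 hr 37 C; add CellTiter-Glo, 30 min room temperature; read luminescence. AC50 derived by Hill modelling of concentration-dependent ATP loss.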

| SMILES | activity change, negative = cytotoxicity | Potency |
| --- | --- | --- |
| CCCCCCCC/C=C\CCCCCCCC(=O)O | -7.88% (inactive) |  |
| CCCCC/C=C\C/C=C\CCCCCCCC(=O)O | -26.9% (inactive) |  |
| O=S(=O)(O)O |  | inactive |
| CC1=C2[C@@H]([C@H](C)CC[C@H]2/C=C(\C)C(=O)O)[C@H](O)C1 | -16.6% (inactive) |  |
| O=CCCCC=O |  | 12.6 µM (active) |
| IC(I)I | -12.8% (inactive) |  |
| CC(C)=O | -2.99% (inactive) |  |
| CC(O)CO (stereo unspecified) |  | inactive |
| CC1=C(/C=C/C(C)=C/C=C/C(C)=C/CO)C(C)(C)CCC1 |  | 50.1 µM (active) |
| O=C(O)CCC(=O)C(=O)O | -2.8% (inactive) |  |
| CCCCCCCC(=O)O |  | inactive |
| Nc1ccn([C@H]2CS[C@@H](CO)O2)c(=O)n1 | -13.1% (inactive) |  |
| CCOC(C)=O | 11.5% (inactive) |  |
| Cc1ccccc1 |  | inactive |

Test system: not listed separately
Assay: Cell Viability - LYMP2-026 (AID 989);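 note: cells exposed to compound for 24 h at 37 °C; nearly all actives have a fitted effect of over 50% in size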; note: potency is the fitted concentration of half-maximal effect; for activity change, negative = cytotoxic: % is set by controls: 0 for no effect and ±100 for the full control effect
Conditions: LYMP2-026 lymphoblastoid cell viability, qHTS; series mostly up to 92.2 µM; activity change, negative = cytotoxic: at the top concentration
Outline: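 Luminescent ATP signal (CellTiter-Glo, 30 min room temperature) measures viable lymphoblastoid cells after 24 hr compound treatment at 37 C. Decreased ATP reflects acute toxicity; AC50 values come from Hill-equation modeling.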

| SMILES | activity change, negative = cytotoxic | Potency |
| --- | --- | --- |
| CCCCCCCC/C=C\CCCCCCCC(=O)O | -5.6% (inactive) |  |
| CCCCC/C=C\C/C=C\CCCCCCCC(=O)O | -8.07% (inactive) |  |
| O=S(=O)(O)O |  | inactive |
| CC1=C2[C@@H]([C@H](C)CC[C@H]2/C=C(\C)C(=O)O)[C@H](O)C1 | 7.65% (inactive) |  |
| O=CCCCC=O |  | 25.1 µM (active) |
| IC(I)I | -5.47% (inactive) |  |
| CCOc1ccc2c(c1)C(C)=CC(C)(C)N2 | -13.5% (inactive) |  |
| CC(C)=O | 1.55% (inactive) |  |
| CC(O)CO (stereo unspecified) |  | inactive |
| O=C(O)CCC(=O)C(=O)O | 3.77% (inactive) |  |
| CCCCCCCC(=O)O |  | inactive |
| Nc1ccn([C@H]2CS[C@@H](CO)O2)c(=O)n1 | -2.95% (inactive) |  |
| CCOC(C)=O | 1.01% (inactive) |  |
| Cc1ccccc1 |  | inactive |

Target: Alpha-galactosidase A (Homo sapiens) (UniProt P06280)
Assay: Counterscreen for Glucocerebrosidase Inhibitors: qHTS Assay for Human alpha-Galactosidase at pH 4.5 (AID 992); note: 0% is about no effect
Conditions: purified enzyme, fluorogenic substrate; series mostly up to 76.9 µM; activity change, negative = inhibition: at the top concentration
Outline: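 Concentration-response curves (0.7 nM to 77 uM final) were modeled with the Hill equation to give AC50. Reactions: 2 nM enzyme, 80 uM fluorogenic alpha-galactoside, pH 4.5 citric acid buffer, 20 min, room temperature.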

Chain of Alpha-galactosidase A (Homo sapiens) (P06280 whole entry, looked up): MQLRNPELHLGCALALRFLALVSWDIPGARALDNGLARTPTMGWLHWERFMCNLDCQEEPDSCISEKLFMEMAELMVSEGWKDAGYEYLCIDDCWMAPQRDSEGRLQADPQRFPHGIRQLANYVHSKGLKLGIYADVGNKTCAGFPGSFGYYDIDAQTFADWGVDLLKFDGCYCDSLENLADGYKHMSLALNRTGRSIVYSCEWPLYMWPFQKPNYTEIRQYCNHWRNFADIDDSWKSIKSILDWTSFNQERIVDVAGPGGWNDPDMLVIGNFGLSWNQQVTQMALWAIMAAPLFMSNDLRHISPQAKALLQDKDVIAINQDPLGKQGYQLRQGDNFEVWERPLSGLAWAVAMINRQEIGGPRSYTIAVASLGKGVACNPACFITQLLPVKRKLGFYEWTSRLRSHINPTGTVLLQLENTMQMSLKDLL

| SMILES | activity change, negative = inhibition |
| --- | --- |
| CC[N+](C)(C)Cc1ccccc1Br | -1.67% (inactive) |
| CN=C(NC#N)Nc1ccc(C2=NNC(=O)C[C@@H]2C)cc1 | -0.819% (inactive) |
| COc1ccc(CCNC[C@H](O)c2ccc(O)cc2)cc1OC | -0.785% (inactive) |

Test system: not listed separately
Assay: Cell Viability - LYMP1-002 - Assay at 24 hr (AID 993); note: % is set by controls: 0 for no effect and ±100 for the full control effect
Conditions: LYMP1-002 lymphoblastoid cells viability; series mostly up to 92.2 µM; activity change, negative = cytotoxicity: at the top concentration
Outline: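 Cells plated 2500/well, 5 hr 37 C; compounds added, 24 hr 37 C; CellTiter-Glo added, 30 min RT; luminescence read. Tetraoctylammonium bromide positive control. Hill-equation AC50.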

| SMILES | activity change, negative = cytotoxicity | outcome |
| --- | --- | --- |
| CCCCCCCC/C=C\CCCCCCCC(=O)O | 3.13% (inactive) |  |
| CCCCC/C=C\C/C=C\CCCCCCCC(=O)O | -3.37% (inactive) |  |
| O=S(=O)(O)O |  | inactive |
| CC1=C2[C@@H]([C@H](C)CC[C@H]2/C=C(\C)C(=O)O)[C@H](O)C1 | -2.71% (inactive) |  |
| O=CCCCC=O | -5.64% (inactive) |  |
| IC(I)I | -3.62% (inactive) |  |
| CCOc1ccc2c(c1)C(C)=CC(C)(C)N2 | -24% (inactive) |  |
| CC(C)=O | -1.16% (inactive) |  |
| CC(O)CO (stereo unspecified) |  | inactive |
| CC1=C(/C=C/C(C)=C/C=C/C(C)=C/CO)C(C)(C)CCC1 | -28.6% (inactive) |  |
| O=C(O)CCC(=O)C(=O)O | 1.64% (inactive) |  |
| CCCCCCCC(=O)O |  | inactive |
| Nc1ccn([C@H]2CS[C@@H](CO)O2)c(=O)n1 | -5.22% (inactive) |  |
| CCOC(C)=O | 1.46% (inactive) |  |
| Cc1ccccc1 |  | inactive |
